Unmarked numbers belong to inactive results. For some of these results: Entries with a potency or affinity are not part of this list. The source made the active and inactive calls. Unless noted, how the calls were made is not given here.
Key:
[1] = antimalarial activity against Dd2 strain (AID 2302;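 active means growth inhibition above 50% at the single 2 µM test dose, taken to imply half-maximal potency below 2 µM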;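 further: 0% = DMSO untreated growth and 100% = chloroquine plus artemisinin killed control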); details: P. falciparum Dd2 in RBCs, LDH growth readout, 72 h; at 2 µM; hits give high values
[2] = human hepatoma cell viability loss – ATP luminescence, cytotoxicity control for P. falciparum antimalarial project, primary screen (AID 2303;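 active means inhibition above 50%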;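 further: 0% = DMSO wells and 100% = digitonin-killed cells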); details: HepG2 viability, 24-48 h, at 10 µM, hits give high values
[3] = target: L-lactate dehydrogenase (Plasmodium falciparum (isolate CDC / Honduras)) (UniProt Q27743); assay: PfLDH activity inhibition – cell lysate, 3D7 strain, counter-screen for P. falciparum growth inhibition project (AID 2304);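 further: 0% = vehicle and 100% = reference inhibitor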; details: P. falciparum 3D7 crude extract, LDH APAD/NBT absorbance; at 2 µM; hits give high values
[4] = inhibition of 3D7 malaria parasite growth – strain 3D7 (AID 2306);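 further: 0% = DMSO wells and 100% = chloroquine plus artemisinin control wells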; details: P. falciparum 3D7 erythrocytic growth, LDH absorbance, 72 h; at 2 µM; hits give high values
[5] = target: Calcium-dependent protein kinase 1 (Plasmodium falciparum (isolate 3D7)) (UniProt P62344); assay: PfCDPK1 kinase inhibitors, biochemical, TCAMS library (AID 1159585; cut-off not given, nearly all actives have IC50 up to about 0.98 µM;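 further: inhibitors leave more ATP so luminescence rises with inhibition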); details: recombinant PfCDPK1, Kinase-Glo ATP depletion luminescence
[6] = target: Plasmodium falciparum protein kinase 6 (PK6, PF3D7_1337100) (UniProt Q8IDW1); assay: PfPK6 kinase inhibitors, biochemical, TCAMS library (AID 1159586); details: recombinant PfPK6, Kinase-Glo ATP depletion luminescence
[7] = target: Protein kinase 7 (PK7), Plasmodium falciparum 3D7 (PF3D7_0213400) (UniProt Q7YTF7); assay: inhibition of Plasmodium PK7 catalytic activity – biochemical, TCAMS antimalarial set, Kinase-Glo luminescence (AID 1159587); details: recombinant PfPK7, Kinase-Glo ATP depletion luminescence
[8] = target: Calcium-dependent protein kinase 4 (Plasmodium falciparum (isolate 3D7)) (UniProt Q8IBS5); assay: PfCDPK4 kinase inhibitors, biochemical, TCAMS library (AID 1159588; cut-off not given, nearly all actives have IC50 up to about 0.91 µM); details: recombinant PfCDPK4, Kinase-Glo ATP depletion luminescence
Sequence of Calcium-dependent protein kinase 4 (Plasmodium falciparum (isolate 3D7)) (Q8IBS5 whole entry, looked up): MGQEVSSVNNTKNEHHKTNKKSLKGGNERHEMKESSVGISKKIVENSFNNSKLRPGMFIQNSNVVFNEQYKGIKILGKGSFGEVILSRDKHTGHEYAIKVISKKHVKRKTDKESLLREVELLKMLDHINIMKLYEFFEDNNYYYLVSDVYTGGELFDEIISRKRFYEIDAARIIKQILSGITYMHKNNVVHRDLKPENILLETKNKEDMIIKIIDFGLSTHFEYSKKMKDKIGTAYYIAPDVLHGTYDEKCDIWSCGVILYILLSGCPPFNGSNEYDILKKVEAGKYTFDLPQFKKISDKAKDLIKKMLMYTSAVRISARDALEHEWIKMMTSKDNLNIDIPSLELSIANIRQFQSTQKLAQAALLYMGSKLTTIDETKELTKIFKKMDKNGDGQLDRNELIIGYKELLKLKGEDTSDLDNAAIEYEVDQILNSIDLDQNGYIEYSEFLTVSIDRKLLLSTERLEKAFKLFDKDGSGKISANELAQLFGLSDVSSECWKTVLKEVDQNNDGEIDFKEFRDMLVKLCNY

Sequence of L-lactate dehydrogenase (Plasmodium falciparum (isolate CDC / Honduras)) (Q27743 whole entry, looked up): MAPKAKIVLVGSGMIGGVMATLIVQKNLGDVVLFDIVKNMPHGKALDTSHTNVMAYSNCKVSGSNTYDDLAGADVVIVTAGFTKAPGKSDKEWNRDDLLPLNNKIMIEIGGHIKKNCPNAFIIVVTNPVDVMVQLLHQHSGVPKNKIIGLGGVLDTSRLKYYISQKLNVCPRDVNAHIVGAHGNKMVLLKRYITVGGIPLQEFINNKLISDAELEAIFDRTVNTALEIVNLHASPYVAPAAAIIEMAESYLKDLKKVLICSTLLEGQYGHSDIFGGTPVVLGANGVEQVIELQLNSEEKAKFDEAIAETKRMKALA
Sequence of Protein kinase 7 (PK7), Plasmodium falciparum 3D7 (PF3D7_0213400) (Q7YTF7 1-343): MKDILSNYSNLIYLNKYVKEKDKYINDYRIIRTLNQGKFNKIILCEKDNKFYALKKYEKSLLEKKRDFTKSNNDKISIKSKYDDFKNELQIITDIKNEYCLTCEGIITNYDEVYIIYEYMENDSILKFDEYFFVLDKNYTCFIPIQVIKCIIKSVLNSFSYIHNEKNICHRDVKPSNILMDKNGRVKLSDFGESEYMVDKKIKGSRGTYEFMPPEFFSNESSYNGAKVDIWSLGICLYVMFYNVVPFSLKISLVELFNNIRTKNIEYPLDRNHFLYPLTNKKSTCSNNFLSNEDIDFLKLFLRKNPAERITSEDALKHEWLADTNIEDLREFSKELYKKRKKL
Sequence of Calcium-dependent protein kinase 1 (Plasmodium falciparum (isolate 3D7)) (P62344 whole entry, looked up): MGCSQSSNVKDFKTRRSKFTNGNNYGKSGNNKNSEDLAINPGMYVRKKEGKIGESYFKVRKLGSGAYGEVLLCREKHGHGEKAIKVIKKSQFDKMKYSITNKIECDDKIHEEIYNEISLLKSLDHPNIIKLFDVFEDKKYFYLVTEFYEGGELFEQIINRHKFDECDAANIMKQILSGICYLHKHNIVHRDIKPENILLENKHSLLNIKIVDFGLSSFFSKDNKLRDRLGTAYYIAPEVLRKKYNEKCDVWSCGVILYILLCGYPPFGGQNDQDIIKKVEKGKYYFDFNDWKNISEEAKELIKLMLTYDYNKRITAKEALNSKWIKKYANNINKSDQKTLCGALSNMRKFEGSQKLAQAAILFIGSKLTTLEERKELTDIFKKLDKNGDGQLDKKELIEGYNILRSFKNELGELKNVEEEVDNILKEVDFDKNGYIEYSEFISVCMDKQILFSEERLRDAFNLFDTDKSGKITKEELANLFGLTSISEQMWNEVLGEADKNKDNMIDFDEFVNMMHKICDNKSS
Sequence of Plasmodium falciparum protein kinase 6 (PK6, PF3D7_1337100) (Q8IDW1 1-305): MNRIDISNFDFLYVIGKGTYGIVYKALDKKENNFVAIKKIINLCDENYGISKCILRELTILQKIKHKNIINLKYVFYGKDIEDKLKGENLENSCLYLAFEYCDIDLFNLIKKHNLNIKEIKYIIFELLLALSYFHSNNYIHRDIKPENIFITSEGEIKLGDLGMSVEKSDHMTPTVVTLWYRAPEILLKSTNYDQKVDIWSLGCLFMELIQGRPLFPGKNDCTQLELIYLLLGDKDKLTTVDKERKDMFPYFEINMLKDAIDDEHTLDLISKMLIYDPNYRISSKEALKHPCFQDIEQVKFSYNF

Row | Structure (SMILES) | growth inhibition [1] | inhibition [2] | inhibition [3] | growth inhibition [4] | outcome [5] | outcome [6] | outcome [7] | outcome [8]
1 | CN1CCC(N2CCN(Cc3ccc(-c4ccc(-c5nc6ccc(F)cc6[nH]5)s4)cc3)CC2)CC1 | 100% (active) | 62% (active) | 3% | 100% (active) | inactive | inactive | inactive | inactive
2 | CS(=O)(=O)c1ccc(-c2cnc(N)c(-c3ccc(O)cc3)c2)cc1 | 94% (active) | 38% | 2% | 84% (active) | inactive | inactive | inactive | inactive
3 | CCCN1CCC=C(c2cccc(Nc3nccc(Nc4cc(OC)ccc4C)n3)c2)C1 | 35% | 15% | -1% | 88% (active) | inactive | inactive | inactive | inactive
4 | O=S(=O)(c1cccc(Cl)c1F)N(CCC(O)(C(F)(F)F)C(F)(F)F)Cc1cccc(O)c1 | 86% (active) | -5% | 0% | 100% (active) | inactive | inactive | inactive | inactive
5 | COc1cc2nccc(Nc3cccc(Oc4ccccc4)c3)c2cc1OC | 95% (active) | 25% | -2% | 102% (active) | inactive | inactive | inactive | inactive
6 | CCOC(=O)c1cn(CC)c2cc(F)c(OC3C[C@@H]4CC[C@@]3(C)C4(C)C)cc2c1=O (stereo partly drawn) | 70% (active) | -7% | -1% | 91% (active) | inactive | inactive | inactive | inactive
7 | NCc1ccc(CNCc2cccc(-c3cccc(-c4nc5ccc(F)cc5[nH]4)c3)c2)cc1 | 34% | 15% | -2% | 101% (active) | inactive | inactive | inactive | inactive
8 | COc1cc(NC(=O)/C=C/c2ccc(-c3ccccc3)cc2)ccc1OCCN(C(C)C)C(C)C | 62% (active) | 58% (active) | -5% | 94% (active) | inactive | inactive | inactive | inactive
9 | CCOc1cc(C(=O)Nc2ccc3nc(N4CCN(C)CC4)cc(C)c3c2)cc(OCC)c1OCC | 50% (active) | 14% | -1% | 97% (active) | inactive | inactive | inactive | inactive
10 | Cc1nn(-c2cccc(C(F)(F)F)c2)c2sc(C(=O)NC3CCN(C(C)C)CC3)cc12 | 20% | 98% (active) | -4% | 94% (active) | inactive | inactive | inactive | inactive
11 | COc1cc(CCCON2C(N)=NC(N)=NC2(C)C)cc(OC)c1OC | 94% (active) | 68% (active) | -2% | 98% (active) | inactive | inactive | inactive | inactive
12 | CCOc1ccc(-c2nonc2NC(=O)c2ccc(F)cc2)cc1OCC | 99% (active) | 36% | 0% | 102% (active) | inactive | inactive | inactive | inactive
13 | COC(=O)c1ccc(CCC(C)NCC(O)c2cccc(Cl)c2)cc1 (stereo not drawn) | 94% (active) | -4% | 1% | 100% (active) | inactive | inactive | inactive | inactive
14 | c1ccc(-c2cc(NCCCCNc3cc(-c4ccccc4)nc4ccccc34)c3ccccc3n2)cc1 | 97% (active) | 70% (active) | 0% | 102% (active) | inactive | inactive | inactive | inactive
15 | Cn1cncc1C(=O)Nc1cccc(-c2ccc(-c3nc4ccc(C(F)(F)F)cc4[nH]3)cc2)c1 | 98% (active) | 4% | 1% | 97% (active) | inactive | inactive | inactive | inactive
16 | CC1Cc2ccccc2N1S(=O)(=O)c1cc(OCC(F)(F)F)ccc1OCC(F)(F)F (stereo not drawn) | 95% (active) | 10% | 0% | 96% (active) | inactive | inactive | inactive | inactive
17 | Cc1sc(C)c(C(F)(F)F)c1CNCCCNc1cc(=O)c2ccccc2[nH]1 | 43% | -3% | -1% | 96% (active) | inactive | inactive | inactive | inactive
18 | CCCCn1c(SC(C)C)nc2c(c1=O)C1(CCCCC1)Cc1ccccc1-2 | 60% (active) | 1% | -2% | 99% (active) | inactive | inactive | inactive | inactive
19 | S=C(NCCN1CCOCC1)Nc1ccccc1 | 1% | 3% | 1% | 94% (active) | inactive | inactive | inactive | inactive
20 | C[C@@H]1CN(c2cnn(Cc3cccc(NC(=O)Nc4cccc(C(F)(F)F)c4)c3)c(=O)c2Cl)C[C@H](C)N1 | 74% (active) | 19% | -4% | 96% (active) | inactive | inactive | inactive | inactive
21 | CC(C)N1CCN(c2ccc(OCCCCN3CCN(c4cccc(Cl)c4Cl)CC3)c(C(F)(F)F)c2)CC1 | 28% | 64% (active) | 4% | 101% (active) | inactive | inactive | inactive | inactive

Row | Structure (SMILES) | growth inhibition [1] | inhibition [2] | inhibition [3] | growth inhibition [4] | outcome [5] | outcome [6] | outcome [7] | outcome [8]
22 | c1ccc(-c2ccc3c(Nc4ccc5[nH]ncc5c4)ccnc3c2)nc1 | 99% (active) | 99% (active) | 4% | 100% (active) | inactive | inactive | inactive | inactive
23 | CCCCCCN(CCCCCC)CC(O)c1cc(-c2ccc(Cl)cc2)nc2c(C)cc(C)cc12 (stereo not drawn) | 98% (active) | 27% | -2% | 98% (active) | inactive | inactive | inactive | inactive
24 | O=S(=O)(NCCN1CCCC1)c1ccc(-c2ccc(CNCc3ccc(F)cc3)cc2)s1 | 44% | 42% | 6% | 101% (active) | inactive | inactive | inactive | inactive
25 | CCc1cn2c3c(cc(C(=O)N[C@@H](Cc4cc(F)cc(F)c4)[C@H](O)CNC4CCCCC4)cc13)N(C)S(=O)(=O)CC2 | 99% (active) | 9% | -6% | 100% (active) | inactive | inactive | inactive | inactive
26 | CN1CCC(N(Cc2ccc(-c3cnc(NCc4ccccc4)nc3)cc2)S(=O)(=O)c2ccccc2)CC1 | 10% | 48% | 1% | 102% (active) | inactive | inactive | inactive | inactive
27 | Oc1cccc(Nc2nc(NCc3ccccc3)c3ccccc3n2)c1 | 99% (active) | 21% | -7% | 95% (active) | inactive | inactive | inactive | inactive
28 | N#Cc1ccccc1Sc1ccccc1C(=O)Nc1ccc2ccccc2n1 | 85% (active) | -3% | 0% | 92% (active) | inactive | inactive | inactive | inactive
29 | Fc1ccc2nc(-c3cccc(-c4cccc(CNCC5CCCO5)c4)c3)[nH]c2c1 (stereo not drawn) | 94% (active) | 40% | 3% | 99% (active) | inactive | inactive | inactive | inactive
30 | Cc1c(Cc2ccccc2)c(=O)oc2c(C)c3c(cc12)CN(CC(C)c1ccccc1)CO3 (stereo not drawn) | 98% (active) | 1% | -1% | 98% (active) | inactive | inactive | inactive | inactive
31 | Nc1ccc(-c2ccc(NC(=O)Nc3ccccc3)cc2)cn1 | 93% (active) | -3% | -1% | 91% (active) | inactive | inactive | inactive | inactive
32 | Cc1cc(C)c(NC(=O)NC2CCN(CCCCCNC(=O)/C=C/c3ccc(Cl)c(Cl)c3)CC2)c(C)c1 | 17% | 30% | 2% | 103% (active) | inactive | inactive | inactive | inactive
33 | O=[N+]([O-])c1ccc(C=NNc2nc3ccccc3[nH]2)cc1 | 98% (active) | 11% | -6% | 101% (active) | inactive | inactive | inactive | inactive
34 | Cc1cc(=O)c(-c2ccc(OCc3ccc(OC(F)(F)F)cc3)cc2)c(C)[nH]1 | 92% (active) | 3% | 3% | 97% (active) | inactive | inactive | inactive | inactive
35 | N[C@@H](Cc1ccc(O)cc1)C(=O)NC(c1ccccc1)c1c(O)ccc2ccccc12 (stereo partly drawn) | 95% (active) | 6% | 2% | 95% (active) | inactive | inactive | inactive | inactive
36 | NC1CCN(Cc2cccc(-c3ccc(-c4nc5ccc(C(F)(F)F)cc5[nH]4)cc3)c2)C1 (stereo not drawn) | 97% (active) | 21% | -9% | 99% (active) | inactive | inactive | inactive | inactive
37 | Fc1ccc2c(NN=Cc3ccccc3F)ccnc2c1 | 99% (active) | 10% | -1% | 101% (active) | inactive | inactive | inactive | inactive
38 | N#Cc1ccc(NC(=O)NC2CCN(CCCCCNC(=O)/C=C/c3ccc(Cl)c(Cl)c3)CC2)cc1 | 4% | 15% | 0% | 98% (active) | inactive | inactive | inactive | inactive
39 | COc1ccc2nc(C)cc(Nc3ccc(Oc4ccc5ccccc5c4)c(Cl)c3)c2c1 | 99% (active) | 40% | 3% | 102% (active) | inactive | inactive | inactive | inactive
40 | CCOc1cccc2nc(NCCCNCc3ccc(Cl)c(Cl)c3)cc(NCCCNCc3ccc(Cl)c(Cl)c3)c12 | 58% (active) | 96% (active) | -5% | 98% (active) | inactive | inactive | inactive | inactive
41 | COc1cc2nc(NCCc3ccccc3)nc(NCc3cc(C)no3)c2cc1OC | 100% (active) | 5% | -3% | 99% (active) | inactive | inactive | inactive | inactive

— PubChem BioAssay
